Measurements reported in PubChem BioAssay AID777 (Sanford-Burnham Center for Chemical Genomics, 2007).
The campaign covered roughly 96,000 compounds. About 19,000 (20%) were called active.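 Rule for the calls: active = blocking of liver enzyme CYP2C9 beyond about 50% at 5 µM (limit read from the data); inactive = the rest.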 Not all results are given here.

The compounds below were run against Cytochrome P450 2C9 (Homo sapiens) (UniProt P11712) (assay: blockers of cytochrome P450 2C9 activity – biochemical, luminescence, ADME assay, primary screen (AID 777)). Settings: CYP2C9 Supersomes, luciferin-H conversion, at 5 µM, active compounds read high.
Sequence of Cytochrome P450 2C9 (Homo sapiens) (P11712 whole entry, looked up): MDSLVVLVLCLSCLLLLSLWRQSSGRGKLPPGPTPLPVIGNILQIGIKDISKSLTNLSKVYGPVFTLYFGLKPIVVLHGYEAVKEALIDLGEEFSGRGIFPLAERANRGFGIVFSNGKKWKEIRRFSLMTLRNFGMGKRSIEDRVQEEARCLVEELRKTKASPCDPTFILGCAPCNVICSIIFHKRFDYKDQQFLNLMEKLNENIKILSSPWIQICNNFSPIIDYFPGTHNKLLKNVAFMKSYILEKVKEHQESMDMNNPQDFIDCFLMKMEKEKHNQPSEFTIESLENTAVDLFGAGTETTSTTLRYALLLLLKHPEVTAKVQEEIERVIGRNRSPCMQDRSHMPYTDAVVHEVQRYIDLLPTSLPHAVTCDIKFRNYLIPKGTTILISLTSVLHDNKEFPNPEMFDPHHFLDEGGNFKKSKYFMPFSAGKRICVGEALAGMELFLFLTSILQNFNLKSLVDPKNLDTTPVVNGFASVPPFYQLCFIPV

inhibition, active:
Cc1ccc(SCC(=O)c2cc(C)c(OC(=S)N(C)C)c(C)c2)cc1 58.6%
Cc1c(C#N)c(NC(=O)c2ccccc2)n(Cc2ccccc2)c1C 60.7%
Cc1cccc(N2CCN(C(=O)CN(C)S(=O)(=O)c3ccc4c(c3)CCC(=O)N4)CC2)c1C 51%
N/C(=N\OC(=O)c1cc(-c2ccccc2)nc2ccccc12)c1ccncc1 97.7%
CC(C)CCNC(=O)C(C)N(C(=O)Cn1nnc(-c2ccc(F)cc2)n1)C1CCCC1 (stereo unspecified) 77.2%
O=C(c1ccc(-n2cnnn2)cc1)N1CCN(C(c2ccccc2)c2ccccc2)CC1 83.4%
O=C(CNC(=O)OCc1ccccc1)Oc1cc2oc(=O)cc(-c3ccccc3)c2cc1Cl 75.7%
O=C(Nc1ccccc1N1CCN(c2ccccc2)CC1)c1cccc(F)c1 81.1%
NS(=O)(=O)c1ccc(Nc2nc(-c3ccccc3)cs2)cc1 58%
O=C(Nc1cnn(Cc2ccc(Cl)cc2)c1)C1CCCC1 56.1%
CCCc1[nH]nc2c1C(c1ccc(OC(=O)c3ccco3)cc1)C(C#N)=C(N)O2 (stereo unspecified) 52%
O=S(=O)(Nc1ccc2nc(-c3ccco3)[nH]c2c1)c1ccccc1 85.2%
Cc1nn2c(c1-c1ccccc1)N=C(c1ccco1)CC2c1ccccc1 (stereo unspecified) 63.5%
CCOc1ccc(C(=O)N(Cc2ccc(N(C)C)cc2)C2CCS(=O)(=O)C2)cc1 (stereo unspecified) 65.3%
S=C(NCc1cccs1)Nc1ccc(Cl)cc1 53%
O=C(NCc1ccco1)c1ccc(Cn2c(=O)c3sccc3n(Cc3ccc(F)cc3)c2=O)cc1 79.7%
CCCCCN(C(=O)NC(=O)Nc1ccccc1OC)S(C)(=O)=O 68.3%
C/C(=C\c1ccco1)C1Nc2cccc3cccc(c23)N1 55.5%
O=C(NCc1ccccc1)[C@@H]1CSC2c3ccccc3C(=O)N21 (stereo partly specified) 67.1%

inhibition, inactive:
O=C(OCC(=O)N1CCN(C(=O)c2ccco2)CC1)c1ccccc1Cc1ccccc1 31.9%
Cc1ccc2oc(=O)c3cnn(CC(=O)N4CCN(c5ccccn5)CC4)c3c2c1 20.1%
COC(CCN(C)C)(c1ccccc1)c1ccccc1 -2.1%
CCc1ccc(-c2cc(C(=O)NCc3ccco3)c3ccccc3n2)s1 39.4%
CCNc1nc(SCCOc2ccccc2)nc(N(C)C)n1 -4.3%
COCCOCCn1cnc2ccccc21 0%
C=CCn1c(SCC(=O)c2c(N)n(C)c(=O)n(C)c2=O)nc2sc(CC)cc2c1=O 38.3%
CN(C)c1cc(N)c2ccccc2n1 (tested in a mixture with another compound) -21.6%
CCCCSc1nnc(-c2ccc(C)cc2)o1 31.3%
CCOc1ccc(NC(=O)C2CC(=O)N=C(N)S2)cc1 (stereo unspecified) -2.4%
CCN(CC)CCNC(=O)C1c2ccccc2C(=O)N(C)C1c1cn(C)c2ccccc12 (stereo unspecified) 1.7%
Cc1nc2ncnn2c(C)c1CCC(=O)N1CCN(C(=O)c2ccco2)CC1 -8.6%
O=C1C=C(c2ccc(Cl)cc2)C(=O)N1Nc1ccccc1 45.5%
Cc1nc(NC(=O)c2cccc(Cl)c2)sc1-c1csc(Nc2cccc(Cl)c2)n1 -17.4%
Cc1cc(C)cc(OCC(=O)Nc2nc3ccc([N+](=O)[O-])cc3s2)c1 48.4%
COc1cccc2c1OCC(C(=O)NCc1ccc(Cl)cc1Cl)=C2 -17.7%
CCOc1cc(CN2CCN(C(=O)CC(C)C)CC2)ccc1OC -24.7%
CCN(c1ccccc1)S(=O)(=O)c1cccc(C(=O)O)c1 33.3%
Oc1ccc(Cl)cc1/C=N/c1nc2ccccc2[nH]1 -15.4%
CC(C)C(NC(=O)OCc1ccccc1)C(=O)OCC(=O)N1C(C)CCCC1C (stereo unspecified) 1.2%
Cc1ccccc1-n1c(C)cc(/C=N/NC(=O)c2ccc(CN3CCOCC3)cc2)c1C 31.2%
Cc1cccc(NC(=O)C2CCN(S(=O)(=O)c3cccc4cccnc34)CC2)c1 -180%
CC(=O)NC1(c2cccc(F)c2)CCN(CC(=O)NC(C)C)CC1 4.1%
CC1(C)CC(=O)C(C2=NC(C)(C)Cc3ccccc32)=C(O)C1 5.8%
CCc1nnc(NC(=O)CSc2nc3c(c(=O)n2-c2ccccc2OC)SCC3)s1 7.3%
O=C1C(=O)N(c2ccccc2)c2ccccc21 4.1%
Cc1ccc(C2=NN(C)c3nc4ccccc4n3C2)cc1 6.9%
COc1cccc(NC(=O)C2CCCN2C(=O)OCc2ccccc2)c1 (stereo unspecified) 15.8%
COc1ccc(-n2ncc3c(N4CCc5ccccc54)ncnc32)cc1 -29.5%
Fc1ccc(Br)cc1/C=N/n1cnnc1 6.6%
Cc1c(C(=O)Nc2ccccc2Cl)oc2ccc(S(=O)(=O)N3CCC4(CC3)OCCO4)cc12 31.2%
O=C(CCCN1C(=O)CCC1=O)Nc1ccc(Cl)c(C(F)(F)F)c1 -25.8%
Cn1c(C(=O)N2CCC(C(N)=O)CC2)cc2c(=O)n(C)c3ccccc3c21 -6.8%
Cc1cc2c(c(=O)n1Cc1ccco1)C(c1ccccc1)C(C#N)=C(N)O2 (stereo unspecified) 1.2%
O=C(Nc1ccccc1F)C1C2C=CC3(O2)C1C(=O)N(c1cccnc1)C3C(=O)NC1CCCCC1 (stereo unspecified) -11.1%
Cc1cccc2c1N(CC(=O)OC(C)C)C(=O)C2=O 8%
CCN(CC(=O)NC1CCS(=O)(=O)C1)c1nc(-c2cccnc2)nc2ccccc12 (stereo unspecified) 3.9%
COc1cccc(Nc2ncccc2C(=O)O)c1 -5.5%
CC(C)OCCCNC(=O)C1CC(=O)N(C2CCCCCCC2)C1 (stereo unspecified) -4.2%
COc1ccc(OCCCC(=O)Oc2ccc(OC)cc2)cc1 11.2%
CC(Oc1ccc(Cl)cc1)c1ccnn1S(C)(=O)=O (stereo unspecified) 24.4%
COc1ccc2c(c1OC)C(=O)OC2c1c(O)nc(SC)n(-c2ccccc2)c1=O (stereo unspecified) -12.4%
Cc1cc(C(=O)OCC(=O)c2c(N)n(C)c(=O)n(C)c2=O)c(C)o1 15.9%
S=c1[nH]nc(-c2ccc(Cl)cc2)n1CC1CCCO1 (stereo unspecified) 15.7%
CCOC(=O)c1cc(NC(=O)c2ccc(Cl)cc2)c(=O)oc1-c1ccccc1 -22.2%
CCOC(=O)c1oc2ccccc2c1NC(=O)c1cccs1 20.2%
COC(=O)c1sccc1NC(=O)CCC1CCCC1 -11.7%
COC(=O)C1CCN(CC(N)=O)CC1 -11.4%
Cc1nn(-c2ccccc2)c2c1C(=O)NC(=O)C(C)(C)C2 14.9%
CCCC(=O)N1c2ccc(-c3csc(N)n3)cc2CC1C (stereo unspecified) 34.6%
CN(C)c1nc2n(c(=O)n1)CCO2 2.6%
COc1ccc(NC(=O)Cn2nnc(C(=O)NCCc3ccc(OC)c(OC)c3)c2N)cc1 35.6%
COc1ccc(-n2nc(C(=O)NCC(=O)Nc3cccc(C)n3)c3ccccc3c2=O)cc1 23.8%
S=C1SCN(CCN2CCOCC2)CN1Cc1ccccc1 22.3%
Cc1ccc(-n2c(=O)c(C#N)cc3c(=O)n4ccccc4nc32)cc1C -2.8%
COc1ccc(CN(Cc2ccco2)S(=O)(=O)c2ccc(S(=O)(=O)N3CCCC3)cc2)cc1 39.9%
CCCC(=O)N1CCc2[nH]c3ccccc3c2C1 8.3%
CC(C)(C)n1nnnc1C(c1cccs1)N(Cc1cccnc1)CC1CCCO1 (stereo unspecified) 19.7%
CCOC(=O)Nc1ccc2c(c1)N(C(=O)CN1CCN3CCCC3C1)c1ccccc1CC2 (stereo unspecified) 0.1%
CSc1nc(C)nc2c1c(=O)n(C)c(=O)n2C -6.6%
Cc1c(C(=O)NCC2CCCO2)sc2nc(-c3ccccc3)cn12 (stereo unspecified) 28.3%
Cc1cc(C)cc(N(CC(=O)Nc2c(C)n(C)n(-c3ccccc3)c2=O)S(C)(=O)=O)c1 16.3%
Cc1ccc(NC(=O)N2CCC(C(=O)NCc3ccc(F)cc3)CC2)cc1 34%
O=C(NC1CCC(O)CC1)c1ccc(S(=O)(=O)NCc2ccco2)cc1 (stereo unspecified) 5%
CC(C)NC(=O)CSc1nnc(COc2ccccc2Cl)o1 -39.2%
CSc1nc(O)c(Cc2ccccc2)c(=O)[nH]1 7.9%
COC(=O)C(NC(C)=O)(Nc1nc2c(s1)CCCC2)C(F)(F)F (stereo unspecified) 26.9%
Cc1ccc(C(=O)NCC(=O)O)cc1S(=O)(=O)N1CCCCC1 3.8%
COc1ccc(NC(=O)CCNC(=O)Cn2ccc3ccccc3c2=O)c(OC)c1 5.7%
Cc1c(Nc2cc(N3CCCC(C)C3)c3nonc3c2[N+](=O)[O-])c(=O)n(-c2ccccc2)n1C (stereo unspecified) 41.4%
Cc1ccc(C(=O)NC2CC(C)(C)NC(C)(C)C2)c(C)c1 -6.6%
COc1ccc(CCNC(=O)c2ccco2)cc1 8.8%
COc1ccc(-n2nc3c(c2NC(=O)Cc2cccc(C)c2)CS(=O)C3)cc1 (stereo unspecified) -1.9%
COc1ccccc1N1CCN(CCCCOc2ccc(F)cc2)CC1 12%
CCOc1cc(/C=C2/N=C(c3ccc(C(C)(C)C)cc3)OC2=O)cc(Cl)c1OS(C)(=O)=O 30.3%
Cc1nc2ccc(S(=O)(=O)NC(C(=O)N3CCCCCC3)C(C)C)cc2s1 (stereo unspecified) 26.6%
O=C(C1CC1)N1CCN=C1SCc1ccc(Cl)cc1 21.3%
COc1ccc(Br)cc1S(=O)(=O)N1CCN=C1C -27.3%
CCOC(=O)c1c(C)n(C)c2ccc(OC)c(NC(=O)CN3CCC4(CC3)OCCO4)c12 18.3%
CC(C)(C)NC(=O)NC(=O)COC(=O)CCC1CCCCC1 11.7%
CCCCN1C(=O)CC(N2CCOCC2)C1=O (stereo unspecified) 1.5%
CCOC(=O)c1ccc(-n2c(C)nc3c(cnn3-c3ccccc3C)c2=O)cc1 -2.7%
